According to the supplement of paper PMC8728848:
This excerpt belongs to a sample that is enriched for the strongest signals.

B1: Gal 3 (Homo sapiens), P17931 (protein)
chain: MADNFSLHDALSGSGNPNPQGWPGAWGNQPAGAGGYPGASYPGAYPGQAPPGAYPGQAPPGAYHGAPGAYPGAPAPGVYPGPPSGPGAYPSSGQPSAPGAYPATGPYGAPAGPLIVPYNLPLPGGVVPRMLITILGTVKPNANILDFQRGNDVAFHFNPRFNENNRRVIVCNTKLDNNWAREERQSVFPFESGKPFKIQVLVEPDHFKVAVNDAHLLQYNHRVKKLNEISKLGISGDIDLTSASYTMI
B2: Surfactant Protein D (Human); Neck + Carbohydrate Recognition Domain (NCRD) (Homo sapiens) (protein)
chain: MLLFLLSALVLLTQPLGYLEAEMKTYSHRTMPSACTLVMCSSVESGLPGRDRDGREGPRGEKGDPGLPGAAGQAGMPGQAGPVGPKGDNGSVGEPGPKGDTGPSGPPGPPGVPGPAGREGALGKQGNIGPQGKPGPKGEAGPKGEVGAPGMQGSAGARGLAGPKGERGVPGERGVPGNTGAAGSAGAMGPQGSPGARGPPGLKGDKGIPGDKGAKGESGLPDVASLRQQVEALQGQVQHLQAAFSQYKKVELFPNGQSVGEKIFKTAQFVKPFTEAQLLCTQAGGQLASPRSAAENAALQQLVVAKNEAAFLSMTDSKTEGKFTYPTGESLVYSNWAPGEPNDDGGSEDCVEIFTNGKWNDRACGEARLVVCEF

What was measured:
Experiment in all cases: glycan array binding signal (z-score within array); higher = stronger binding
[1] = molecular target: Neu5Ac(a2-8)Neu5Ac(a2-8)Neu5Ac(a2-3)[GalNAc(b1-4)]Gal(b1-4)Glc; conditions: glycan notation: IUPAC condensed, linker removed; mutation: G182A
Procedure, shortened: (§1)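 From the Consortium for Functional Glycomics database, 3228 arrays were curated, keeping only those whose protein sequence was available. Binding is given as a within-array Z-score averaged across arrays sharing a protein sequence and across linkers. Negative Z-scores can be read as non-binding.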

[2] = molecular target: Neu5Ac9Ac(a2-6)Gal(b1-4)GlcNAc; conditions: glycan notation: IUPAC condensed, linker removed; mutation: G182A
Procedure, shortened: as §1

[3] = molecular target: Neu5Gc(a2-3)Gal(b1-4)Glc; conditions: glycan notation: IUPAC condensed, linker removed; mutation: G182A
Procedure, shortened: as §1

[4] = molecular target: Fuc(a1-2)Gal(b1-4)GlcNAc; conditions: glycan notation: IUPAC condensed, linker removed; mutation: K348A
Procedure, shortened: as §1

[5] = molecular target: Fuc(a1-2)Gal(b1-4)[Fuc(a1-3)]GlcNAc(b1-3)Gal(b1-4)[Fuc(a1-3)]GlcNAc(b1-3)Gal(b1-4)[Fuc(a1-3)]GlcNAc; conditions: glycan notation: IUPAC condensed, linker removed; mutation: K348A
Procedure, shortened: as §1

[6] = molecular target: Fuc(a1-2)[Gal(a1-3)]Gal(b1-4)[Fuc(a1-3)]GlcNAc; conditions: glycan notation: IUPAC condensed, linker removed; mutation: K348A
Procedure, shortened: as §1

[7] = molecular target: Fuc(a1-2)[GalNAc(a1-4)]Gal(b1-4)GlcNAc; conditions: glycan notation: IUPAC condensed, linker removed; mutation: K348A
Procedure, shortened: as §1

[8] = molecular target: Fuc(a1-3)GlcNAc; conditions: glycan notation: IUPAC condensed, linker removed; mutation: K348A
Procedure, shortened: as §1

[9] = molecular target: Fuc(a1-3)[Gal(b1-4)]GlcNAc(b1-2)Man(a1-3)[Fuc(a1-3)[Gal(b1-4)]GlcNAc(b1-2)Man(a1-6)]Man(b1-4)GlcNAc(b1-4)GlcNAc; conditions: glycan notation: IUPAC condensed, linker removed; mutation: K348A
Procedure, shortened: as §1

[10] = molecular target: Fuc(a1-3)[Gal(b1-4)]GlcNAc(b1-4)Gal(b1-4)[Fuc(a1-3)]GlcNAc; conditions: glycan notation: IUPAC condensed, linker removed; mutation: K348A
Procedure, shortened: as §1

[11] = molecular target: Fuc(a1-3)[Gal(b1-4)]GlcNAc6S; conditions: glycan notation: IUPAC condensed, linker removed; mutation: K348A
Procedure, shortened: as §1

[12] = molecular target: Gal(b1-3)[Neu5Ac(b2-6)]GalNAc; conditions: glycan notation: IUPAC condensed, linker removed; mutation: K348A
Procedure, shortened: as §1

[13] = molecular target: Gal(b1-4)GalNAc(a1-3)[Fuc(a1-2)]Gal(b1-4)GlcNAc; conditions: glycan notation: IUPAC condensed, linker removed; mutation: K348A
Procedure, shortened: as §1

[14] = molecular target: Gal(b1-4)GlcNAc(b1-3)[Gal(b1-4)GlcNAc(b1-6)]Gal(b1-4)GlcNAc; conditions: glycan notation: IUPAC condensed, linker removed; mutation: K348A
Procedure, shortened: as §1

[15] = molecular target: Gal(b1-4)GlcNAc(b1-6)GalNAc; conditions: glycan notation: IUPAC condensed, linker removed; mutation: K348A
Procedure, shortened: as §1

[16] = molecular target: GalNAc(b1-4)GlcNAc; conditions: glycan notation: IUPAC condensed, linker removed; mutation: K348A
Procedure, shortened: as §1

[17] = molecular target: Glc(a1-4)Glc; conditions: glycan notation: IUPAC condensed, linker removed; mutation: K348A
Procedure, shortened: as §1

[18] = molecular target: Glc(b1-4)Glc; conditions: glycan notation: IUPAC condensed, linker removed; mutation: K348A
Procedure, shortened: as §1

[19] = molecular target: GlcNAc(b1-3)[GlcNAc(b1-6)]Gal(b1-4)GlcNAc; conditions: glycan notation: IUPAC condensed, linker removed; mutation: K348A
Procedure, shortened: as §1

[20] = molecular target: Man(a1-2)Man(a1-2)Man(a1-6)[Man(a1-3)]Man; conditions: glycan notation: IUPAC condensed, linker removed; mutation: K348A
Procedure, shortened: as §1

[21] = molecular target: Man(a1-2)Man(a1-3)[Man(a1-2)Man(a1-6)]Man; conditions: glycan notation: IUPAC condensed, linker removed; mutation: K348A
Procedure, shortened: as §1

[22] = molecular target: Man(a1-2)Man(a1-3)[Man(a1-2)Man(a1-6)]Man(a1-6)[Man(a1-2)Man(a1-2)Man(a1-3)]Man; conditions: glycan notation: IUPAC condensed, linker removed; mutation: K348A
Procedure, shortened: as §1

[23] = molecular target: Man(a1-3)[Man(a1-6)]Man(a1-6)[Man(a1-2)Man(a1-3)]Man(b1-4)GlcNAc(b1-4)GlcNAc; conditions: glycan notation: IUPAC condensed, linker removed; mutation: K348A
Procedure, shortened: as §1

[24] = molecular target: Man(a1-3)[Man(a1-6)]Man(a1-6)[Man(a1-3)]Man; conditions: glycan notation: IUPAC condensed, linker removed; mutation: K348A
Procedure, shortened: as §1

[25] = molecular target: Neu5Ac(a2-3)Gal(b1-3)GalNAc(b1-4)[Neu5Ac(a2-3)]Gal(b1-4)Glc; conditions: glycan notation: IUPAC condensed, linker removed; mutation: K348A
Procedure, shortened: as §1

[26] = molecular target: Neu5Ac(a2-3)Gal(b1-3)[Fuc(a1-4)]GlcNAc(b1-3)Gal(b1-4)[Fuc(a1-3)]GlcNAc; conditions: glycan notation: IUPAC condensed, linker removed; mutation: K348A
Procedure, shortened: as §1

[27] = molecular target: Neu5Ac(a2-3)Gal(b1-4)[Fuc(a1-3)]GlcNAc(b1-3)Gal; conditions: glycan notation: IUPAC condensed, linker removed; mutation: K348A
Procedure, shortened: as §1

[28] = molecular target: Neu5Ac(a2-3)Gal(b1-4)[Fuc(a1-3)]GlcNAc(b1-6)[Gal(b1-3)]GalNAc; conditions: glycan notation: IUPAC condensed, linker removed; mutation: K348A
Procedure, shortened: as §1

[29] = molecular target: Neu5Ac(a2-6)Gal(b1-4)Glc; conditions: glycan notation: IUPAC condensed, linker removed; mutation: K348A
Procedure, shortened: as §1

[30] = molecular target: Neu5Gc(a2-3)Gal(b1-3)[Fuc(a1-4)]GlcNAc; conditions: glycan notation: IUPAC condensed, linker removed; mutation: K348A
Procedure, shortened: as §1

| Binder | glycan array binding signal (z-score) [1] | glycan array binding signal (z-score) [2] | glycan array binding signal (z-score) [3] | glycan array binding signal (z-score) [4] | glycan array binding signal (z-score) [5] | glycan array binding signal (z-score) [6] | glycan array binding signal (z-score) [7] | glycan array binding signal (z-score) [8] | glycan array binding signal (z-score) [9] | glycan array binding signal (z-score) [10] | glycan array binding signal (z-score) [11] | glycan array binding signal (z-score) [12] | glycan array binding signal (z-score) [13] | glycan array binding signal (z-score) [14] | glycan array binding signal (z-score) [15] | glycan array binding signal (z-score) [16] | glycan array binding signal (z-score) [17] | glycan array binding signal (z-score) [18] | glycan array binding signal (z-score) [19] | glycan array binding signal (z-score) [20] | glycan array binding signal (z-score) [21] | glycan array binding signal (z-score) [22] | glycan array binding signal (z-score) [23] | glycan array binding signal (z-score) [24] | glycan array binding signal (z-score) [25] | glycan array binding signal (z-score) [26] | glycan array binding signal (z-score) [27] | glycan array binding signal (z-score) [28] | glycan array binding signal (z-score) [29] | glycan array binding signal (z-score) [30] |
| --- | --- | --- | --- | --- | --- | --- | --- | --- | --- | --- | --- | --- | --- | --- | --- | --- | --- | --- | --- | --- | --- | --- | --- | --- | --- | --- | --- | --- | --- | --- |
| B1 | -0.167 | -0.189 | -0.195 | – | – | – | – | – | – | – | – | – | – | – | – | – | – | – | – | – | – | – | – | – | – | – | – | – | – | – |
| B2 | – | – | – | -0.173 | -0.151 | -0.148 | -0.151 | -0.116 | -0.176 | -0.134 | -0.17 | -0.09 | -0.175 | -0.175 | -0.173 | -0.165 | -0.171 | -0.16 | -0.177 | 8.57 | 7.38 | 8.69 | 6.04 | 6.52 | -0.156 | 0.451 | -0.173 | -0.015 | -0.17 | -0.149 |
